Test [1] deals with Albumin (Bos taurus) (UniProt P02769). Nature of the test: compounds binding labelled BSA control protein – biochemical, small-molecule microarray, Alexa647 label, 635/667 nm fluorescence, artefact control for SMM control protein annotation, profiling panel (AID 1118).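 Also: score merges 667 nm emission intensity and signal-to-noise per printed compound spot.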 Particulars: BSA-A647 binding, fluorescence 635 nm, higher = more signal.
Test [2] in a line: probe aXIP binding to arrayed compounds – biochemical, NeuroSMM set, 635/667 nm fluorescence, primary screen (AID 1119).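 Also: probe is the protein aXip251-270 applied at 1 µg/mL to compound-printed slides; binding of probe to printed compounds measured as 667 nm fluorescence plus signal to noise.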 Conditions: small-molecule microarray, higher = more signal, called active from +8 up or from −8 down.
A short description of test [3]: probe aNOTCH3 binding on compound microarray – biochemical, small-molecule microarray, 635/667 nm fluorescence, primary screen (AID 1120).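 Also: probe is a biotin-tagged antibody raised against NOTCH3 rather than NOTCH3 protein; score merges spot fluorescence near 667 nm with spot signal to noise.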 Particulars: higher = more signal.
Test [4] in a line: probe aNOTCH2 binding on compound microarray – biochemical, small-molecule microarray, 635/667 nm fluorescence, primary screen (AID 1121).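 Also: score merges feature fluorescence read at 667 nm with its signal to noise.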 Particulars: higher = more signal.
In test [5] the target is Carbonic anhydrase 2 (Homo sapiens) (UniProt P00918). Nature of the test: compounds binding carbonic anhydrase 2 – biochemical, small-molecule microarray, Alexa647-labelled CAII, profiling panel (AID 1122). Particulars: CAII-A647 binding fluorescence, higher = more signal.
The nature of test [6]: COS7 lysate on small-molecule microarray, probe aHis, 635 nm (AID 1123).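 Also: z-score combines 667nm fluorescence intensity with signal-to-noise per printed compound spot.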 Particulars: COS7 cell lysate, fluorescence, higher = more signal.
Test [7] can be described thus: probe aLAP1 signal on lysate-treated microarray – cell lysate, small-molecule microarray, COS7 lysate, primary screen (AID 1124).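 Also: lysate comes from COS7 cells expressing LAP1 and is applied at 0.3 µg/mL; score merges spot fluorescence near 667 nm with signal-to-noise over triplicate slides.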 Particulars: probe aLAP1, fluorescence, higher = more signal.
Test [8] relates to Sam68 (KHDRBS1). Nature of the test: compounds binding KHDRBS1 protein – biochemical, small-molecule microarray, 635 nm fluorescence, primary screen (AID 1125).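 Also: score merges 667 nm channel intensity with signal to noise over triplicate slides.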 Conditions: higher = more signal.
Test [9] deals with Chordin-like protein 2 (CHRDL2). Put plainly: compounds binding chordin-like 2 – biochemical, small-molecule microarray, 635 nm fluorescence, primary screen (AID 1126).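 Also: printed compound slides probed with Chrdl2 protein at 4 µg/mL for 1 h at 4 C; score merges 667 nm emission intensity with signal to noise over three replicate slides.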 Particulars: fluorescence 635 nm, higher = more signal.
Test [10] addresses Concanavalin-A (Canavalia ensiformis) (UniProt P02866). Nature of the test: compounds binding concanavalin A lectin – biochemical, small-molecule microarray, Alexa647 label, 635 nm, artefact control for SMM control protein annotation, primary screen (AID 1127).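 Also: z combines 667 nm emission intensity with signal-to-noise across three replicate slides.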 Particulars: ConA-A647 binding fluorescence, higher = more signal.
The nature of test [11]: compounds binding Alexa647 anti-His antibody – biochemical, small-molecule microarray, 635 nm fluorescence, artefact control for SMM control protein annotation, primary screen (AID 1128).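 Also: score merges feature fluorescence with signal-to-noise for each printed compound spot.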 Conditions: higher = more signal.
In test [12] the test system is Human papillomavirus type 1a E7 protein (residues 1-88). Nature of the test: HPV1a E7 small-molecule binders, primary screen, biochemical, small-molecule microarray, residues 1-88, 635 nm (AID 1129). Particulars: small-molecule microarray binding, fluorescence 635 nm; higher = more signal.
Test [13] has as its target Focal adhesion kinase 1 (Homo sapiens) (UniProt Q05397). Nature of the test: PTK2 protein binding on printed compound slides – biochemical, small-molecule microarray, 635/667 nm fluorescence, BSA, DTT, primary screen (AID 1130).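 Also: composite of spot emission at 667 nm and signal to noise over triplicate slides.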 Conditions: 635 nm fluorescence, higher = more signal.
The subject of test [14] is Fibrinogen (Alexa647-labelled). Put plainly: Alexa647-fibrinogen binding to printed small molecules – biochemical, small-molecule microarray, 635/667 nm fluorescence, artefact control for SMM control-protein annotation, profiling panel (AID 1131).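 Also: z-score merges 667 nm fluorescence with per-spot signal-to-noise over triplicate slides.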 Conditions: fibrinogen-A647 binding fluorescence, higher = more signal.
Test [15] deals with Follistatin (Homo sapiens) (UniProt P19883). Nature of the test: FST protein binding to printed compounds – biochemical, small-molecule microarray, 635/667 nm fluorescence, primary screen (AID 1132). Conditions: 635 nm fluorescence, higher = more signal.
Test [16] has as its target Fibroblast growth factor 2 (Homo sapiens) (UniProt P09038). Nature of the test: basic fibroblast growth factor binding to printed compounds – biochemical, small-molecule microarray, 635/667 nm fluorescence, primary screen (AID 1133). Particulars: FGF2, fluorescence 635/667, higher = more signal.
A short description of test [17]: JC-1 mitochondrial potential readout, lung cancer cells – cell-based, A549, JC-1 fluorescence, basal, 24 h, 100 nL, profiling panel (AID 1138).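 Also: A549 lung adenocarcinoma cells under basal conditions with no added stimulus; test concentration not given here.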 Conditions: higher = more signal.
Test [18] concerns Lefty1. Nature of the test: Lefty1 protein binding to printed compounds – biochemical, small-molecule microarray, 635/667 nm fluorescence, primary screen (AID 1139). Conditions: fluorescence 635/667, higher = more signal.
Test [19] has as its system wheat germ agglutinin (Triticum aestivum), Alexa647-labelled. Nature of the test: Alexa647-WGA lectin binding to printed small molecules – biochemical, small-molecule microarray, 635/667 nm fluorescence, artefact control for SMM control-protein annotation, profiling panel (AID 1140).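 Also: score merges 667 nm feature emission with signal to noise over triplicate slides.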 Particulars: WGA-A647 binding, 635 nm fluorescence, higher = more signal.
The target in test [20] is Luciferin 4-monooxygenase (Photinus pyralis) (UniProt P08659). Nature of the test: inhibition of purified Photinus pyralis luciferase – biochemical, luminescence, purified enzyme, 2006 set, primary screen (AID 1141).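 Also: cell-free assay with purified firefly luciferase at 100 ng per well in PBS; test concentration not given here.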 Particulars: purified firefly luciferase, SteadyGlo luminescence, 30 min; higher = more signal, called active from +8 up or from −8 down.

Active and inactive are the calls of the source.

Focal adhesion kinase 1 (Homo sapiens), sequence (Q05397 whole entry, looked up): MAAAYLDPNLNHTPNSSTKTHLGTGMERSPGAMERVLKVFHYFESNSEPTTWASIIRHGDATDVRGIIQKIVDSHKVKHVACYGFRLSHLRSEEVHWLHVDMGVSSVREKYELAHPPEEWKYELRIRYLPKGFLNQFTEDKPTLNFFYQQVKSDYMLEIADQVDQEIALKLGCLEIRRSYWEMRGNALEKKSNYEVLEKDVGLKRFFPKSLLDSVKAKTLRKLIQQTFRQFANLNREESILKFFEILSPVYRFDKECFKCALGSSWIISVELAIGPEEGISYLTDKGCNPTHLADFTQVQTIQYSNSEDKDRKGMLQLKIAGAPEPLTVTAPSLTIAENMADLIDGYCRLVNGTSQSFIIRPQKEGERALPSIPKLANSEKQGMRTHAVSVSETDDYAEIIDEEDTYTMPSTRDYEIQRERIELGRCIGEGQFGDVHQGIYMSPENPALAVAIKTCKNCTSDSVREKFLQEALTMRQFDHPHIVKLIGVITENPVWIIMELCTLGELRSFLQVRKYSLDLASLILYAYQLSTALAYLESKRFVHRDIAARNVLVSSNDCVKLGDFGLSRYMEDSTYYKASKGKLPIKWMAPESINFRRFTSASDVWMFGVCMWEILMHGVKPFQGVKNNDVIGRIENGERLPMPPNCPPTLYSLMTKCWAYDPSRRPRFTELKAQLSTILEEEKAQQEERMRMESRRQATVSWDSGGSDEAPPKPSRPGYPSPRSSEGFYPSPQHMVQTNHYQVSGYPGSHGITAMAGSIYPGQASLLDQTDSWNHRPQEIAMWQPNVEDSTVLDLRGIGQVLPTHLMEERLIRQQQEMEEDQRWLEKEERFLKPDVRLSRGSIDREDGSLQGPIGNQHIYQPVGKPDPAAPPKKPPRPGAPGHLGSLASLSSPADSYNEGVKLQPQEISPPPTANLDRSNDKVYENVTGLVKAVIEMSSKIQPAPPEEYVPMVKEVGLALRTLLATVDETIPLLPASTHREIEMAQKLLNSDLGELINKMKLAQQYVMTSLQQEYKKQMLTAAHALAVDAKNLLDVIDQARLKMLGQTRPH
Luciferin 4-monooxygenase (Photinus pyralis), sequence (P08659 whole entry, looked up): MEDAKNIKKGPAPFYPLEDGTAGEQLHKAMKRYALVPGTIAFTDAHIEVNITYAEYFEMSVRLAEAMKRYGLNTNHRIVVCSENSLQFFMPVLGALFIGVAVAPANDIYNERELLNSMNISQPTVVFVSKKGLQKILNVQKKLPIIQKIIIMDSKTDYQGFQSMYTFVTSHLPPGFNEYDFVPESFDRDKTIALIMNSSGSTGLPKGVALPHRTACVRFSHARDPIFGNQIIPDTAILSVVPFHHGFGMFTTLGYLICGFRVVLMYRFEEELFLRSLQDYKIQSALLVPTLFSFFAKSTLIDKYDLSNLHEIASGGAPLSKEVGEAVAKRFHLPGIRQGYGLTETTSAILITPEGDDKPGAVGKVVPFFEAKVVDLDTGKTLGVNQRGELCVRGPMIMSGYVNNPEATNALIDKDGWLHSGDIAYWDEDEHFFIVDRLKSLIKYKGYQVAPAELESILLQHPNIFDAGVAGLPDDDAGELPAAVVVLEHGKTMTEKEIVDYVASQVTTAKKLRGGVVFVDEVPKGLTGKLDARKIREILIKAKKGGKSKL
Concanavalin-A (Canavalia ensiformis), sequence (P02866 whole entry, looked up): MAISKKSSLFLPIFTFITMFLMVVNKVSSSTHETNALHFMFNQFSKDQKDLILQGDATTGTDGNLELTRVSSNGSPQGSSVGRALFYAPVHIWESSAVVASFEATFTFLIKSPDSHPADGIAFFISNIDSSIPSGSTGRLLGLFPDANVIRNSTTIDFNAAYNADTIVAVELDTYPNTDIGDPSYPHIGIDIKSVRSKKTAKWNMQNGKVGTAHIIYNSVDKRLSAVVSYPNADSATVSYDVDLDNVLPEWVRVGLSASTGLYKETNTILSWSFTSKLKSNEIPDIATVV
Fibroblast growth factor 2 (Homo sapiens), sequence (P09038 whole entry, looked up): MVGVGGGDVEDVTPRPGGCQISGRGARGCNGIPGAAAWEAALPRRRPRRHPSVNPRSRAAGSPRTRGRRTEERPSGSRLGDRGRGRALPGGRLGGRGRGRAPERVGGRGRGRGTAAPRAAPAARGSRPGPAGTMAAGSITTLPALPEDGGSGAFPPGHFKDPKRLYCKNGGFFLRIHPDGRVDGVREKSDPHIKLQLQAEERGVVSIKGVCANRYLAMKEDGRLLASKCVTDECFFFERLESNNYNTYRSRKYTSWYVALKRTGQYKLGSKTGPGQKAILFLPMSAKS
Albumin (Bos taurus), sequence (P02769 whole entry, looked up): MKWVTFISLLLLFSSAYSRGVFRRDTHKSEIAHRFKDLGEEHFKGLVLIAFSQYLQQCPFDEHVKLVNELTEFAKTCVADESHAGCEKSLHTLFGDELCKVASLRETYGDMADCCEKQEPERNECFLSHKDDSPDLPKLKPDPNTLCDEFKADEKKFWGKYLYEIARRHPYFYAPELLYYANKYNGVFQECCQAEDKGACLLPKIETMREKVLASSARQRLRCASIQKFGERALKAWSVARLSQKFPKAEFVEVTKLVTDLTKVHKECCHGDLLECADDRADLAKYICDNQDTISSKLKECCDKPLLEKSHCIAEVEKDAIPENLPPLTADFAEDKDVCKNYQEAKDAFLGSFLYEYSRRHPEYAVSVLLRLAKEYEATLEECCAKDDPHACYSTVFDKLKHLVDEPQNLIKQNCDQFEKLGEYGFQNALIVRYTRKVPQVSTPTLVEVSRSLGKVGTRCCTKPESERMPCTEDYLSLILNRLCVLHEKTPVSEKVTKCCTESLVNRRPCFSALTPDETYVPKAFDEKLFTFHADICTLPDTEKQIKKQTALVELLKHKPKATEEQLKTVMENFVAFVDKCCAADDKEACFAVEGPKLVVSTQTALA
Follistatin (Homo sapiens), sequence (P19883 whole entry, looked up): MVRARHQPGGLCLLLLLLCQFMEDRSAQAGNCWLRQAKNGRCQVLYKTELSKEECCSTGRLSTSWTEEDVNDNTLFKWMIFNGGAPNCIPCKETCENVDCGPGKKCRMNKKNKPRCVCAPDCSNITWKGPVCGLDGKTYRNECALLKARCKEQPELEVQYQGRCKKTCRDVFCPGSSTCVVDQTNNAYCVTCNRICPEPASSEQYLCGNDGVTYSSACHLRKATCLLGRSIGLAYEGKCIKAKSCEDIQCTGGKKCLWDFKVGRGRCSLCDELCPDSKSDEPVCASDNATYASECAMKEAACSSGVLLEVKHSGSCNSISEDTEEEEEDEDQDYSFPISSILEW

With `CCOC(=O)[C@H](Cc1ccccc1)NC(=O)CCC1CC(OC(=O)NCc2ccc3c(c2)OCO3)CC2(CCCC(COC(=O)NCCOC)O2)O1` (stereo not given in full), the composite z-score was -0.756 in test [1]; 0.163 in test [3]; -0.0785 in test [4]; 0.134 in [5]; 0.577 in test [6]; -0.172 in [7]. The composite z-score in [8] was 1.3; in test [9] it was 0.379; in test [10], 1.06; in test [11], 0.431; in [12] it was 1.14; in [13], -0.341. The composite z-score is 0.69 in test [14]; 0.808 in [15]; 0.455 in [16]; 1.26 in [18]; 0.581 in [19]. Also, the composite Z-score in test [2] is 0.0786 (inactive). In addition, the z-score in test [17] was -0.599; in test [20] it was 0.724 (inactive).

As to `O=C1CCCC=C1C(O)C1CCCCC1` (stereo not given), the composite z-score in [1] was -0.0548; in [3], -0.0325; in test [4], -0.0818; in test [5] it was -0.102; in test [6], 0.181; in [7] it was -0.607. Moreover, the composite z-score in test [8] was -0.429; in test [9], 0.214; in test [10], -0.275; in [11], -0.481; in test [12], -0.568; in [13] it was -0.365. In addition, the composite z-score is -0.206 in test [14]; 0.316 in test [15]; -0.297 in test [16]; 0.562 in [18]; -0.0135 in test [19]. Further, in test [2], the composite Z-score is -0.0549 (inactive). Further, the figures for the z-score in [17] and in test [20] were 0.168 and -0.376 (inactive), respectively.

As to `O=C1[C@H]2[C@H]3[C@H](O)[C@H](O)CC(=NOC[C@@H](O)COCc4ccco4)[C@@H]3CC[C@H]2C(=O)N1C1CCCCC1`, the composite z-score in [1] is 0.0451; in test [3], 0.149; in test [4], -0.251; in test [5], 0.057; in test [6], -0.39; in test [7], -0.0177. In addition, the composite z-score is 0.827 in test [8]; 1.52 in test [9]; -0.421 in test [10]; 0.0182 in test [11]; -0.244 in test [12]; -0.569 in test [13]. Besides, the composite z-score was -0.811 in [14]; 1.22 in test [15]; 1.37 in test [16]; 1.58 in [18]; -0.284 in [19]. Moreover, in test [2], the composite Z-score was -0.415 (inactive). Moreover, the results for the z-score in test [17] and in test [20] were -0.144 and 0.0055 (inactive), respectively.

As for `CCN1C(=O)[C@H]2[C@H]3[C@H](O)[C@H](O)CC(=NNC(=O)OCc4ccccc4)[C@@H]3CC[C@H]2C1=O`, the composite z-score is 0.489 in test [1]; -0.0647 in [3]; -0.14 in test [4]; -0.289 in test [5]; 0.917 in [6]; -0.314 in [7]. Besides, the composite z-score in test [8] was -0.327; in test [9], -0.0079; in test [10], 0.145; in test [11] it was 0.545; in [12], -0.513; in test [13], -0.116. The composite z-score in test [14] was 0.315; in test [15] it was 0.0633; in test [16], -0.0789; in test [18] it was 0.066; in test [19], 0.128. Moreover, the composite Z-score in test [2] was -0.45 (inactive). The z-score in test [17] is 0.207; in test [20] it was 0.248 (inactive).

In the case of `CCOC(=O)NN=C1C[C@@H](O)[C@@H](O)[C@@H]2[C@@H]3C(=O)N(CC)C(=O)[C@@H]3CC[C@H]12`, the composite z-score in test [1] was 0.541; in [3] it was -0.0879; in test [4], -0.126; in [5], 0.448; in test [6], 0.0053; in test [7] it was -0.0396. In addition, the composite z-score is -0.221 in [8]; 0.202 in [9]; 0.173 in [10]; 0.241 in test [11]; -0.351 in [12]; 0.105 in test [13]. The composite z-score in test [14] is 0.569; in test [15], -0.408; in [16], 0.0278; in [18], 0.0358; in test [19], 0.195. Besides, the composite Z-score in test [2] is -0.415 (inactive). Moreover, the z-score was -0.00768 in test [17] and -0.557 (inactive) in [20].

Consider `CC[C@@H](c1ccccc1)n1c(=O)n2n(c1=O)[C@H]1[C@H](O)[C@@H]3O[C@@H]3C(=NOCc3ccccc3)[C@H]1CC2`, for which the composite z-score in test [1] is 0.536; in [3], 0.0306; in test [4], -0.203; in test [5], 0.178; in test [6], 0.423; in test [7], -0.502. In addition, the composite z-score in test [8] was 0.0843; in test [9], 0.283; in [10], 0.966; in test [11], 0.274; in test [12], 0.0875; in [13], -0.207. Moreover, the composite z-score in test [14] is 0.931; in test [15], 0.598; in test [16], 0.373; in test [18], 0.65; in test [19] it was 0.676. The composite Z-score in test [2] is -0.558 (inactive). The results for the z-score in [17] and in test [20] were -1.14 and 0.0145 (inactive), respectively.
